OPRM1-OPRD1 ag: OPRM1-OPRD1 heterodimerization agonism; AID 504326; activation, % at 9.3 µM; P35372+P41143; hit rate 0.3% among 340,000; cells, luminescence; in the data active means activation above about 18%;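 further: 0% = vehicle-treated cells and 100% = reference agonist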
HTR5A inv ctr: counter-screen for OPRM1-OPRD1 inverse agonists: human HTR5A inverse agonism. hit rate 0.083% among 340,000. HTR5A cell line, luminescence. inhibition, % at 9.3 µM. AID 504634; in the data active means inhibition mostly above about 23%, no sharp cut-off; inactive means mostly below about 18%;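 further: 0% = cells with DMSO and 100% = no-cell wells with DMSO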
Target sequence (P47898 whole entry, looked up): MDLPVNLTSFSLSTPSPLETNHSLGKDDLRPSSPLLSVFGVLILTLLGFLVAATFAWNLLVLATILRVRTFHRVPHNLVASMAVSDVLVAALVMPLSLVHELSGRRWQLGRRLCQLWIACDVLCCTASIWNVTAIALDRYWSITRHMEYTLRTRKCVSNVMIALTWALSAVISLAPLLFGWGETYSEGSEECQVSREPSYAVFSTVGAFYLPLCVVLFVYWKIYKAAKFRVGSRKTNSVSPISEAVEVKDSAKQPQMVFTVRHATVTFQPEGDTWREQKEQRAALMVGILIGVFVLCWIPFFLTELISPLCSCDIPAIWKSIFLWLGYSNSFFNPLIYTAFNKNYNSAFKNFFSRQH
HTR5A ag: HTR5A agonism, opioid heterodimer counter-screen | HTR5A agonist assay, luminescence, cell-based | activation, % at 9.3 µM | hit rate 0.61% among 340,000 | AID 504692; in the data active means activation mostly above about 9.5%, no sharp cut-off; inactive means mostly below about 7.6%;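 further: 0% = cells with vehicle only and 100% = reference agonist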
MOR-DOR inv ag: inverse agonists of human mu-delta opioid receptor heterodimerization; cell-based MOR-DOR heterodimer luminescence, inverse agonism; inhibition, % at 9.3 µM; hit rate 0.21% among 340,000; in the data active means inhibition above about 22%, passing the limit was not always enough;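 further: 0% = cells with DMSO and 100% = wells without cells with DMSO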
An asterisk follows results filed as active. Only some compounds are listed: those with a hit (about 1.1% of all), similar ones and a draw of the others.

SMILES	OPRM1-OPRD1 ag	HTR5A inv ctr	HTR5A ag	MOR-DOR inv ag
Cc1ccc(Cn2cc(CCC(=O)O)c3ccccc32)cc1	-2.1	10.5	-2.7	10.0
O=C(N[C@H]1C/C=C\C[C@@H](CC(=O)N(CCO)Cc2ccccc2)C(=O)N[C@H](Cc2c[nH]c3ccccc23)COC1=O)OCC1c2ccccc2-c2ccccc21	-1.8	-13.6	3.1	10.8
CCN(CC)C(=O)[C@H]1C[C@H](CC(=O)NCCCN(C)C)C(=O)N2CCc3c([nH]c4cc(CCC(=O)N(C)C)ccc34)[C@]12C	-2.8	-17.0	5.0*	13.5
CCOC(=O)N1CCN(C(=O)c2cccc(S(=O)(=O)Nc3ccc(Br)cc3)c2)CC1	2.2	9.0	-3.5	-14.6
O=C(NC(Cc1ccccc1)C(=O)NC1CC1)OCc1ccccc1 (configuration not stated)	1.3	27.4	12.2*	-6.8
O=C(C[N+]1(CC#Cc2ccccc2)CCOCC1)c1ccccc1	-4.8	9.7	-2.3	24.9
CCOc1ccccc1CN1CCNC(=O)C1CC(=O)NCCN1CCOC1=O (configuration not stated)	-0.9	-4.8	1.2	4.7
Nc1cccc2nsnc12	1.8	0.6	-2.5	-9.3
CC(C)(C)n1nnnc1C(c1ccc(Cl)cc1)N1CCCc2ccccc21 (configuration not stated)	-2.2	13.7	2.9	12.7
Cc1ccc(C(=O)C2=C(O)C(=O)N(Cc3cccnc3)C2c2ccc(OC(C)C)cc2)o1 (configuration not stated)	-5.7	-13.9	2.4	18.6
Cc1cccc(C(=O)NC(=S)Nc2ccc(Cc3ccncc3)cc2)c1	-1.3	-31.6	12.3*	7.6
O=C(NC(=S)NNC(=O)[C@H]1C[C@@H]1c1ccccc1)c1ccc(F)cc1	-1.7	-3.5	3.1	8.8
Cc1cc(C(=O)CCl)c(C)n1CCc1ccc(Cl)cc1	18.9*	-6.2	16.7*	-94.1
Oc1[nH]c(N=C2N=c3ccccc3=N2)c2ccccc12	-0.7	11.3	-3.2	3.1
CCCn1ncc(CN2CCC(n3nccc3NC(=O)c3ccccc3OC)CC2)c1C	-1.5	-7.9	3.3	7.7
O=[N+]([O-])c1ccc2[nH]ncc2c1	-2.5	-33.5	12.2*	11.4
CC(=O)Nc1sc(N/N=C/c2ccccc2)nc1-c1ccc(C)cc1	0.5	3.9	12.7*	-2.6
O=C(O)CCC(=O)Nc1ccccc1C(=O)NCCc1ccccc1	-1.7	20.2	11.5*	8.7
CCn1c(SCC(=O)Nc2ccc3c(c2)oc2ccccc23)nnc1-c1ccc(N)cc1	14.4	-21.3	10.6*	-79.9
COC(=O)c1nc2nc(-c3cccs3)cc(C(F)(F)F)n2n1	-0.2	-29.6	10.8*	1.7
O=C(NCC1CCN(Cc2ccccc2F)CC1)Nc1cccc(Br)c1	3.2	-49.1	13.8*	-14.8
Cc1ccc(Cl)cc1N1CCN(C(=O)c2noc(C)c2[N+](=O)[O-])CC1	14.9	-37.4	10.0*	-74.8
COc1ccc(OC)c(S(=O)(=O)N(C)CC(=O)N2CCOCC2)c1	-3.9	21.6	10.8*	12.9
COc1ccc(C2=CCCC2)c(OC)c1	1.1	10.6	-2.8	-4.9
CCOC(=O)CNC(=O)CSc1nc2nc(C)c(Br)cc2[nH]1	2.3	13.8	12.7*	-9.7
SMILES	OPRM1-OPRD1 ag	HTR5A inv ctr	HTR5A ag	MOR-DOR inv ag
O=C(OCC(=O)N1CCCCC1)c1c[nH]c2ccccc12	-4.2	1.7	-1.3	16.4
Cc1cc(C)cc(C(=O)NC(CC(N)=O)c2ccc(NC3CCCCC3)c([N+](=O)[O-])c2)c1 (configuration not stated)	-1.1	-9.6	2.8	5.8
Cc1ccccc1C(=O)N1CCCC(N2CCN(Cc3ccc4c(c3)OCO4)CC2)C1 (configuration not stated)	0.1	1.7	-0.7	-0.4
O=C1c2cc([N+](=O)[O-])ccc2-c2cc(Cl)c(NC(=O)C(F)(F)F)cc21	-0.3	11.0	-2.8	1.3
O=C(c1cc2ccccc2o1)N1CCN(Cc2ccc3c(c2)OCO3)CC1	-2.7	-10.6	11.2*	8.9
CC1CCN(Cc2c(C(=O)N/N=C/c3cc(Cl)ccc3O)nnn2-c2nonc2N)CC1	4.7	-0.2	0.1	-26.2
O=C(NCC(c1ccc(F)cc1)N1CCOCC1)c1ccccc1F (configuration not stated)	-3.2	-36.2	11.5*	16.8
COc1ccccc1C(c1nnnn1C(C)(C)C)N1CCCc2ccccc21 (configuration not stated)	0.9	-26.4	12.7*	-5.5
O=C(CCNC(=O)C1CCN(S(=O)(=O)c2ccc(F)cc2)CC1)Nc1nccs1	-1.8	-14.7	10.2*	9.2
Cc1ccc2sc(N(CCCN(C)C)C(=O)c3ccc(S(=O)(=O)N(C)C)cc3)nc2c1C	-0.6	-6.7	1.3	4.5
CCN(CC)S(=O)(=O)c1ccc(N2CCCC2)c(C(=O)OCC(=O)Nc2cc(C)on2)c1	-1.3	-28.5	-2.5	6.5
